According to PubChem BioAssay (Tox21):
Results filed as inconclusive are left out. The source made the active and inactive calls. Unless noted, the call rests on the fitted dose curve; in most records, active means well fitted curve in the direction sought with a large enough effect in the repeat runs; inconclusive means weak or mixed curves; inactive means no such curve, though single readings can be large; an effect the other way counts as inactive or inconclusive.

Experiments:
[1] = qHTS assay to identify small molecule agonists of the hypoxia (HIF-1) signaling pathway - cell viability counter screen (AID 1224844; calls by dose curve; further: nearly all actives have a fitted effect of over 50% in size)
In short: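 CellTiter-Glo luminescence read-out, 30 min RT, taken in the same wells as the beta-lactamase HRE reporter assay; HRE-bla ME-180 cells, 0.5% dialyzed FBS, 17 hr compound treatment at 37C, 5% CO2.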

[2] = qHTS assay to identify small molecule agonists of H2AX (AID 1224845; active means well fitted activation curve with a large enough effect in the signal ratio in the repeat runs, not every such curve was filed as active; the % refers to the signal ratio)
In short: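 Wild-type CHO-K1 cells, plated overnight, exposed 3hr at 37C to 15 concentrations (0.76% DMSO final). Lysed, then HTRF anti-pH2AX (S139) cryptate and anti-H2AX-d2 antibodies, 24 hr room temperature; 665/620 nm emission read.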

[3] = qHTS assay to identify small molecule agonists of the hypoxia (HIF-1) signaling pathway (AID 1224846; active means well fitted activation curve with a large enough effect in the signal ratio in the repeat runs, not every such curve was filed as active; the % refers to the signal ratio)
In short: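 Beta-lactamase FRET read-out (CCF4-AM substrate) from ME-180 cells carrying an HRE-driven bla reporter, after 17 hrs compound exposure at 37C/5% CO2. Cells were seeded at 2,000 per well in 0.5% dialyzed FBS medium and preincubated 5 hrs.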

[4] = qHTS assay to identify small molecule antagonists of the estrogen related receptor (ERR) signaling pathway from Tox21 library (AID 1224848); further: nearly all actives have a fitted effect of over 50% in size; further: potency means the concentration at half of the fitted maximal effect
In short: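 Quantitative high-throughput format: ERR reporter cells (2,000/well) pre-incubated 6 h, treated 18 h at 37 C with compounds in DMSO alongside positive and negative controls, then read by ONE-Glo luminescence.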

[5] = qHTS assay to identify small molecule agonists of the estrogen related receptor (ERR) signaling pathway from Tox21 library (AID 1224849; calls by dose curve; further: nearly all actives have a fitted effect of over 15% in size); details: ERR reporter cell line, ONE-Glo luciferase, 18 h; at 92.4 µM (top of the series) unless noted
In short: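 Luminescence readout (ONE-Glo, 30 min RT) after 18 h compound exposure at 37 C of NTP-supplied ERR reporter cells; cells were plated 6 h before compound addition by pin tool.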

[6] = qHTS RealTime-Glo MT Cell Viability Assay in HepG2 cells - 24 hour (AID 1224867); further: nearly all actives have a fitted effect of over 50% in size
In short: (§1)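 HepG2 cells (600/well) were dispensed with RealTime-Glo reagents, incubated 5 h at 37 °C, then treated with compounds in DMSO for up to 40 h. Nonlytic NanoLuc luminescence reflecting viable cells was read at each stated time point.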

[7] = qHTS RealTime-Glo MT Cell Viability Assay in HEK293 cells - 32 hour (AID 1224868); further: top concentration of the series differs between compounds; nearly all actives have a fitted effect of over 50% in size
In short: (§2)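 HEK293 cells seeded with NanoLuc/prosubstrate reagent, rested 5 h at 37 C, then dosed and kept at 37 C up to 40 h. Nonlytic real-time luminescence from viable cells read at 0, 8, 16, 24, 32 and 40 h.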

[8] = A CellTox Green Cytotoxicity Assay to monitor cytotoxicity in HEK293 cells - 0 hour (AID 1224869); further: nearly all actives have a fitted effect of over 50% in size
In short: (§3)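 Read-out: fluorescence of a cell-impermeant cyanine dye staining DNA of dead cells, proportional to cytotoxicity. HEK293, 600 cells/well with reagent, compound (23 nL DMSO) added after 5 h; reads at 0, 8, 16, 24, 32, 40 h.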

[9] = qHTS RealTime-Glo MT Cell Viability Assay in HepG2 cells - 40 hour (AID 1224870); further: nearly all actives have a fitted effect of over 50% in size
In short: (§4)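 HepG2 cells (600/well) mixed with RealTime-Glo MT reagent, settled 5 h at 37 C/5% CO2 before compound addition. Nonlytic NanoLuc luminescence from viable-cell prosubstrate reduction read repeatedly during 40 h treatment at 37 C.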

[10] = A CellTox Green Cytotoxicity Assay to monitor cytotoxicity in HEK293 cells - 40 hour (AID 1224871); further: nearly all actives have a fitted effect of over 45% in size
In short: as §3

[11] = qHTS RealTime-Glo MT Cell Viability Assay in HEK293 cells - 16 hour (AID 1224872); further: nearly all actives have a fitted effect of over 50% in size; further: potency means the concentration at half of the fitted maximal effect
In short: as §2

[12] = qHTS RealTime-Glo MT Cell Viability Assay in HepG2 cells - 8 hour (AID 1224873); further: nearly all actives have a fitted effect of over 55% in size
In short: as §4

[13] = qHTS RealTime-Glo MT Cell Viability Assay in HEK293 cells - 40 hour (AID 1224874); details: RealTime-Glo luminescence; max response: active compounds read low; further: nearly all actives have a fitted effect of over 50% in size; further: potency means the concentration at half of the fitted maximal effect
In short: (§5)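 Luminescence readout at each listed time point; HEK293, 600 cells/well, RealTime-Glo MT reagent added with cells; compounds pinned (23 nL in DMSO) after 5 h at 37 C; continuous culture at 37 C.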

[14] = A CellTox Green Cytotoxicity Assay to monitor cytotoxicity in HEK293 cells - 24 hour (AID 1224875); further: nearly all actives have a fitted effect of over 45% in size
In short: as §3

[15] = qHTS RealTime-Glo MT Cell Viability Assay in HepG2 cells - 32 hour (AID 1224877); further: nearly all actives have a fitted effect of over 55% in size
In short: as §1

[16] = qHTS RealTime-Glo MT Cell Viability Assay in HEK293 cells - 0 hour (AID 1224880); further: nearly all actives have a fitted effect of over 45% in size; further: potency means the concentration at half of the fitted maximal effect
In short: as §5

[17] = qHTS assay to identify small molecule agonists of H2AX - cell viability counter screen (AID 1224847; calls by dose curve; further: top concentration of the series differs between compounds; nearly all actives have a fitted effect of over 30% in size)
In short: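 After overnight plating of 1000 CHO-K1 cells per well, a 15-concentration compound series was applied for 3 hr at 37C. Luminescence from CellTiter-Glo, read following 30 min at room temperature, reflected cell viability.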

[18] = A CellTox Green Cytotoxicity Assay to monitor cytotoxicity in HepG2 cells - 16 hour (AID 1224876); further: nearly all actives have a fitted effect of over 45% in size
In short: (§6)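 HepG2, 600 cells/well premixed w/ CellTox Green; 5 h settle, 37 C/5% CO2; pintool cpd add (DMSO); 37 C, 40 h; fluorescence read at 0, 8, 16, 24, 32, 40 h.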

[19] = A CellTox Green Cytotoxicity Assay to monitor cytotoxicity in HepG2 cells - 24 hour (AID 1224878); further: nearly all actives have a fitted effect of over 45% in size
In short: as §6

[20] = A CellTox Green Cytotoxicity Assay to monitor cytotoxicity in HepG2 cells - 40 hour (AID 1224879); further: nearly all actives have a fitted effect of over 40% in size
In short: as §6
On the % scale 0 is the no-effect control and ±100 the full control effect.

Cc1cccc(OCCOc2cccc(C)c2)c1
inactive: Potency [1] | Potency [2] | outcome [3] | Potency [4] | activity change, positive = activation [5] 10.4% | Potency [6] | Potency [7] | Potency [8] | Potency [9] | Potency [10] | Potency [11] | Potency [12] | max response [13] -15.5% | Potency [14] | Potency [15] | Potency [16]

O=c1c2ccccc2nnn1CCl
inactive: Potency [1] | Potency [2] | outcome [3] | Potency [17] | Potency [6] | Potency [8] | Potency [11] | Potency [12] | max response [13] 10.3% | Potency [18] | Potency [15] | Potency [19] | Potency [20]

CN(C)CCCNCCCN
inactive: Potency [1] | Potency [2] | outcome [3] | Potency [17] | Potency [6] | Potency [8] | Potency [9] | Potency [10] | Potency [11] | Potency [12] | max response [13] 24.4% | Potency [14] | Potency [15] | Potency [16]

O=c1[nH]cnc2ccccc12
inactive: Potency [1] | Potency [2] | outcome [3] | Potency [17] | Potency [6] | Potency [7] | Potency [8] | Potency [9] | Potency [11] | Potency [12] | Potency [14] | Potency [18] | Potency [15] | Potency [19] | Potency [20]

CCCCOC(=O)c1ccccc1C(=O)OCC(CC)CCCC (centres undefined)
inactive: Potency [1] | Potency [2] | outcome [3] | Potency [17] | Potency [6] | Potency [8] | Potency [9] | Potency [10] | Potency [11] | Potency [12] | Potency [14] | Potency [18] | Potency [15] | Potency [19] | Potency [20] | Potency [16]

Cc1cc(CC(=O)O)c(C)n1-c1ccc(Cl)cc1
inactive: Potency [1] | Potency [2] | outcome [3] | Potency [4] | activity change, positive = activation [5] -14.3% [at 42.5 µM] | Potency [6] | Potency [7] | Potency [8] | Potency [9] | Potency [11] | Potency [12] | max response [13] -0.616% | Potency [14] | Potency [18] | Potency [15] | Potency [20] | Potency [16]

CC(C)CC=O
inactive: Potency [1] | Potency [2] | outcome [3] | Potency [17] | Potency [6] | Potency [8] | Potency [9] | Potency [10] | Potency [11] | Potency [12] | max response [13] 6.71% | Potency [14] | Potency [18] | Potency [15] | Potency [20] | Potency [16]

CC(C)(C)C1CCCCC1O (centres undefined)
inactive: Potency [1] | Potency [2] | outcome [3] | Potency [17] | Potency [6] | Potency [8] | Potency [9] | Potency [10] | Potency [11] | Potency [12] | max response [13] 0.612% | Potency [14] | Potency [15] | Potency [16]

O=CNc1ccccc1
inactive: Potency [1] | Potency [2] | outcome [3] | Potency [4] | activity change, positive = activation [5] -1.57% | Potency [6] | Potency [7] | Potency [8] | Potency [10] | Potency [11] | Potency [12] | max response [13] -8.05% | Potency [14] | Potency [18] | Potency [15] | Potency [19] | Potency [20] | Potency [16]

CC[C@@H]1C[C@H](N(Cc2cc(C(F)(F)F)cc(C(F)(F)F)c2)C(C)=O)c2cc(C(F)(F)F)ccc2N1C(=O)OC(C)C
inactive: Potency [1] | Potency [2] | outcome [3] | Potency [17] | Potency [6] | Potency [8] | Potency [9] | Potency [10] | Potency [11] | Potency [12] | max response [13] -22.8% | Potency [14] | Potency [18] | Potency [15] | Potency [19] | Potency [20] | Potency [16]

CCCCCCCCCC(=O)OCC
inactive: Potency [1] | Potency [2] | outcome [3] | Potency [17] | Potency [6] | Potency [8] | Potency [9] | Potency [10] | Potency [11] | Potency [12] | Potency [14] | Potency [18] | Potency [15] | Potency [19] | Potency [20] | Potency [16]

O=C(NS(=O)(=O)/C=C/c1cccs1)c1ccc(F)cc1Br
active: Potency [16] 19.5 µM
inactive: Potency [1] | Potency [2] | outcome [3] | Potency [17] | Potency [6] | Potency [8] | Potency [11] | Potency [12] | Potency [14] | Potency [18] | Potency [15] | Potency [19]

CCCC(C)C
inactive: Potency [1] | Potency [2] | outcome [3] | Potency [17] | Potency [6] | Potency [8] | Potency [9] | Potency [12] | Potency [18] | Potency [15] | Potency [19] | Potency [20] | Potency [16]

COC(=O)CSc1cc(N=c2sc(=O)n3n2CCCC3)c(F)cc1Cl
inactive: Potency [1] | Potency [2] | outcome [3] | Potency [17] | Potency [6] | Potency [8] | Potency [9] | Potency [10] | Potency [11] | Potency [12] | max response [13] 3.98% | Potency [18] | Potency [15] | Potency [19] | Potency [16]

COc1ccc(OC)c(OC)c1
inactive: Potency [1] | Potency [2] | outcome [3] | Potency [17] | Potency [6] | Potency [8] | Potency [9] | Potency [10] | Potency [11] | Potency [12] | max response [13] 15.8% | Potency [14] | Potency [18] | Potency [15] | Potency [19] | Potency [20] | Potency [16]

CC(C)(C)c1cc(O)c(C(C)(C)C)cc1O
active: Potency [4] 24.3 µM | Potency [11] 17.4 µM | Potency [13] 30.9 µM
inactive: Potency [1] | Potency [2] | outcome [3] | activity change, positive = activation [5] -60.5% | Potency [6] | Potency [8] | Potency [9] | Potency [10] | Potency [12] | Potency [14] | Potency [15] | Potency [20] | Potency [16]

CCOC(=O)C1=C(C)NC(C)=C(C(=O)OC)C1c1cccc([N+](=O)[O-])c1 (centres undefined)
inactive: Potency [1] | Potency [2] | outcome [3] | Potency [17] | Potency [8] | Potency [10] | Potency [14] | Potency [18]
